Records with an inconclusive call do not appear. Values without a mark were called inactive. Calls of active or inactive are those of the source. The call rests on the fitted dose curve; in most records, active means well fitted inhibition curve with a large enough effect; inconclusive means small, poorly fitted or top-dose-only effect; inactive means no such curve, though single readings can be large or run the other way.
Assay: qHTS Screen of the MIPE 4.0 Collection Against Ewings Sarcoma (RDES) (AID 1259252); further: nearly all actives have a fitted effect of over 35% in size;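 on viability (percent of control): 100% = DMSO-treated cells and 0% = medium-only wells without cells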
Conditions: RD-ES Ewing sarcoma viability, CellTiter-Glo, 48 h; series mostly up to 45.8 µM; viability (percent of control): at the top concentration
In short: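 Dose series incubated 48 h with cells in RPMI plus 5% FBS, glutamine and penicillin/streptomycin; cell viability then quantified via CellTiter-Glo.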
Potency means the concentration at half of the fitted maximal effect.

Structure (SMILES)	viability (percent of control)	Potency
CON=C(C(=O)N[C@@H]1C(=O)N2C(C(=O)O)=C(Cn3ccc(=N)n3CCO)CS[C@H]12)c1csc(N)n1	119%	
CCc1cc(C(C)=NOCc2ccc(C3CCCCC3)c(C(F)(F)F)c2)ccc1CN1CC(C(=O)O)C1	122%	
COc1ccc([C@@H]2CNC(=O)C2)cc1OC1CCCC1		0.833 µM (active)
N#CC(=Cc1ccc(O)c(O)c1)C(=O)NCc1ccccc1		23.5 µM (active)
CC(=O)O[C@]1(C(C)=O)CC[C@H]2[C@@H]3C=C(C)C4=CC(=O)CC[C@]4(C)[C@@H]3CC[C@@]21C		3.32 µM (active)
C=CC[C@@H]1C=C(C)C[C@H](C)C[C@H](OC)[C@H]2O[C@@](O)(C(=O)C(=O)N3CCCC[C@H]3C(=O)O[C@H](C(C)=C[C@@H]3CC[C@H](O)[C@H](OC)C3)[C@@H](C)[C@@H](O)CC1=O)[C@@H](C)C[C@@H]2OC		2.64 µM (active)
N#CC(=C(N)Sc1ccc(N)cc1)c1ccccc1C(F)(F)F		5.9 µM (active)
COc1cc(C)c(Sc2cnc(NC(=O)c3ccc(CNC(C)C(C)(C)C)cc3)s2)cc1C(=O)N1CCN(C(C)=O)CC1 (configuration not stated)		16.6 µM (active)
COc1ccc(Nc2cc(-c3cnc(N)nc3)nc(N3CCOCC3)n2)cn1		5.9 µM (active)
C[N+]1(C)[C@@H]2C[C@@H](OC(=O)C(O)(c3cccs3)c3cccs3)C[C@H]1[C@@H]1O[C@@H]12	127%	
CC(=O)N[C@H]1[C@@H]([C@H](O)[C@H](O)CO)OC(C(=O)O)=C[C@@H]1N=C(N)N	122%	
C=C1C[C@@]2(O)O[C@@]3(C[C@H]2C(C)C)[C@H](C)CC[C@H]13	126%	

— PubChem BioAssay (NCATS)
